In assay [1] the target is Paired box protein Pax-6 (Homo sapiens) (UniProt P26367). The assay can be described thus: ATG_Pax6_CIS: Attagene CIS-FACTORIAL HepG2 Assay for human Paired Box 6 (PAX6) (AID 2282956). Conditions: HepG2 CIS-FACTORIAL PAX6 reporter transcription, RNA readout; actives raise or lower the signal. In short, it runs like this:
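Transient MRTU transfection of HepG2 → compound exposure 24 h → TriZol RNA, oligo(dT) RT → PCR, 6-FAM primer extension, HpaI cut → capillary electrophoresis; activity fitted both directions against DMSO.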

Assay [2] is described as follows: ATG_PXRE_CIS: Attagene CIS-FACTORIAL HepG2 Assay for human Pregnane X Receptor Element (PXRE) (AID 2282957). Conditions: HepG2 Attagene CIS-FACTORIAL PXRE reporter, mRNA; actives raise or lower the signal. In a few lines: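 Cells: HepG2, transiently transfected reporter units under cis promoter control. Exposure: 24 h. Detection: reporter mRNA via RT-PCR/CE fluorescence; bidirectional fitting, DMSO-referenced.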

The nature of assay [3]: ATG_PPRE_CIS: Attagene CIS-FACTORIAL HepG2 Assay for human Peroxisome Proliferator-activated Response Element (PPRE) (AID 2282958). Conditions: HepG2 PPRE cis-element reporter, Attagene transcription factor profiling; actives raise or lower the signal. In short, it runs like this:
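Transcript-level reporter induction in transfected HepG2 cells after 24 h chemical exposure, quantified by fluorescence from RT-PCR products separated by capillary electrophoresis.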

Assay [4] in a line: ATG_RORE_CIS: Attagene CIS-FACTORIAL HepG2 Assay for human RAR-related Orphan Receptor Element (RORE) (AID 2282959). Conditions: HepG2 Attagene cis-factorial RORE reporter, mRNA; actives raise or lower the signal. In short, it runs like this:
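Multiplexed reporter assay measuring mRNA induction from a cis promoter element in transiently transfected HepG2 cells after 24 h treatment. Detection via RT-PCR and capillary electrophoresis fluorescence; DMSO serves as baseline.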

The nature of assay [5]: ATG_Sox_CIS: Attagene CIS-FACTORIAL HepG2 Assay for human SRY-box transcription factor (SOX) (AID 2282960). The settings on record: HepG2 Attagene cis-factorial SOX reporter, mRNA; actives raise or lower the signal. In short, it runs like this: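 Cells were transfected with reporter constructs under cis-regulatory promoters, then exposed to chemicals for 24 h. Reporter transcripts were quantified by fluorescence after RT-PCR and capillary electrophoresis; activity was fitted in both directions against DMSO.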

Assay [6] has as its target Transcription factor Sp1 (Homo sapiens) (UniProt P08047). As to the kind of experiment: ATG_Sp1_CIS: Attagene CIS-FACTORIAL HepG2 Assay for human Specificity Protein 1 (Sp1) (AID 2282961). Conditions: HepG2 Sp1 cis-reporter transcription, actives raise or lower the signal. In short, it runs like this:
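Measures mRNA induction of an Sp1-linked reporter in HepG2 cells 24 h post-dosing. Multiplexed reporters read by RT-PCR and capillary electrophoresis; DMSO serves as negative control and baseline.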

A short description of assay [7]: ATG_SREBP_CIS: Attagene CIS-FACTORIAL HepG2 Assay for human Sterol Regulatory Element Binding (SREBP) (AID 2282962). The settings on record: HepG2 Attagene cis-factorial SREBP reporter, mRNA; actives raise or lower the signal. In short, it runs like this:
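Transfected HepG2 (cis-regulated reporter library, endogenous TFs) → compound 24 h → total RNA → oligo(dT) RT → reporter-specific PCR → FAM primer extension, HpaI cut → CE fluorescence. Fit bidirectional vs DMSO.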

Assay [8] has as its target Signal transducer and activator of transcription 3 (Homo sapiens) (UniProt P40763). The assay can be described thus: ATG_STAT3_CIS: Attagene CIS-FACTORIAL HepG2 Assay for human Signal Transducer and Activator of Transcription 3 (STAT3) (AID 2282963). Conditions: HepG2, Attagene cis-factorial STAT3 reporter transcription; actives raise or lower the signal. In a few lines:
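After a 24 h compound incubation, total RNA from MRTU-transfected HepG2 cells was converted to cDNA and reporter sequences PCR-amplified, labelled and profiled by capillary electrophoresis. Gain and loss of signal were referenced to DMSO.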

A short description of assay [9]: ATG_TA_CIS: Attagene CIS-FACTORIAL HepG2 Assay for human TA Basal Promoter (AID 2282964). Conditions: HepG2 Attagene CIS-factorial TA basal promoter reporter; actives raise or lower the signal. In a few lines:
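Cis-factorial format in HepG2: reporters report endogenous factors, not chimeric Gal4 fusions. After 24 h treatment, reporter transcripts were measured by RT-PCR-capillary electrophoresis fluorescence, analysed bidirectionally versus DMSO.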

Assay [10] is described as follows: ATG_TCF_b_cat_CIS: Attagene CIS-FACTORIAL HepG2 Assay for human T-Cell-Factor with beta-catenin (TCF/b-cat) (AID 2282965). The settings on record: HepG2 TCF/beta-catenin cis-reporter transcription, actives raise or lower the signal. In short, it runs like this:
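Endogenous transcription factor activity is captured through cis-promoter reporter constructs transiently introduced into human HepG2 liver cells. Induced reporter mRNA is measured after 24 h and fitted bidirectionally relative to DMSO.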

The nature of assay [11]: ATG_TAL_CIS: Attagene CIS-FACTORIAL HepG2 Assay for human TAL Basal Promoter (AID 2282966).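 Further: background control endpoint measuring basal TAL promoter reporter mRNA not a specific factor.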 Conditions: HepG2 Attagene cis-factorial TAL promoter reporter; actives raise or lower the signal. In a few lines: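 RT-PCR plus capillary electrophoresis quantifies reporter mRNA induction in transiently transfected HepG2 cells after 24 h chemical treatment. DMSO serves as negative control and baseline for bidirectional fitting.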

The nature of assay [12]: ATG_TGFb_CIS: Attagene CIS-FACTORIAL HepG2 Assay for human Transforming Growth Factor (TGF) (AID 2282967). Conditions: HepG2 Attagene CIS TGFb reporter, mRNA transcription; actives raise or lower the signal. In a few lines: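 Multiplexed cis-reporter HepG2 system, 24 h treatment; mRNA induction read by fluorescence after RT-PCR and CE; DMSO negative control, bidirectional curve fitting.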

Assay [13] is described as follows: ATG_VDRE_CIS: Attagene CIS-FACTORIAL HepG2 Assay for human Vitamin D Receptor Element (VDRE) (AID 2282968). The settings on record: HepG2 VDRE cis-reporter transcription, actives raise or lower the signal. In a few lines:
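In transiently transfected HepG2 liver cells, gain or loss of reporter mRNA after 24 h exposure is scored relative to DMSO, using fluorescence detection by capillary electrophoresis of RT-PCR products.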

The target of assay [14] is Nuclear receptor subfamily 1 group I member 3 (Homo sapiens) (UniProt Q14994). The assay can be described thus: ATG_CAR_TRANS: Attagene TRANS-FACTORIAL HepG2 Assay for human Constitutive Androstane Receptor (CAR) (AID 2282969; active means hit-call score of the fitted dose curve at least 0.9, where 1 is the maximum;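 further: activators raise reporter mRNA above DMSO so AC50 marks induction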). Conditions: HepG2 Attagene TRANS-FACTORIAL CAR reporter. In a few lines: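 Readout is reporter mRNA induction, quantified by fluorescent primer extension and capillary electrophoresis after RT-PCR. Cells were HepG2 transiently carrying chimeric NR-Gal4 constructs with GAL4-UAS reporters, treated for 24 h; activity scored upward from DMSO.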

In assay [15] the target is X-box-binding protein 1 (Homo sapiens) (UniProt P17861). As to the kind of experiment: ATG_Xbp1_CIS: Attagene CIS-FACTORIAL HepG2 Assay for human X-box Binding Protein 1 (XBP1) (AID 2282972). Conditions: HepG2 XBP1 cis-element reporter, Attagene multiplex; actives raise or lower the signal. In short, it runs like this: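 HepG2, transient MRTU transfection (cis-promoter driven), 24 h compound exposure. Total RNA → oligo(dT) RT → PCR → 6-FAM labeling → HpaI cut → CE. Bidirectional fit vs DMSO.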

In assay [16] the target is Estrogen receptor (Homo sapiens) (UniProt P03372). The assay can be described thus: ATG_ERa_TRANS: Attagene TRANS-FACTORIAL HepG2 Assay for human Estrogen Receptor alpha (ERa) (AID 2282970; active means hit-call score of the fitted dose curve at least 0.9, where 1 is the maximum). The settings on record: HepG2 Attagene TRANS ERa GAL4 reporter, mRNA. In a few lines: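 Cells: HepG2, transiently transfected. Construct: GAL4-UAS reporter units regulated by exogenous NR-Gal4 chimeras. Time: 24 h. Detection: reporter mRNA by RT-PCR, capillary electrophoresis, fluorescence. Baseline: DMSO, upward fitting.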

Assay [17] has as its target Steroid hormone receptor ERR1 (Homo sapiens) (UniProt P11474). As to the kind of experiment: ATG_ERRa_TRANS: Attagene TRANS-FACTORIAL HepG2 Assay for human Estrogen-Related Receptor alpha (ERRa) (AID 2282971; active means hit-call score of the fitted dose curve at least 0.9, where 1 is the maximum). Conditions: HepG2 Attagene TRANS reporter, ERRa transactivation. In a few lines:
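Reporter transcripts from ERRa-Gal4 chimera activity measured in transiently transfected human HepG2 cells 24 hours after dosing, using RT-PCR with 6-FAM primer extension, HpaI digestion and capillary electrophoresis; DMSO is baseline.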

A short description of assay [18]: ATG_M_19_TRANS: Attagene TRANS-FACTORIAL HepG2 Assay for M19 Transcription Factor (Internal Marker) (AID 2282974; active means hit-call score of the fitted dose curve at least 0.9, where 1 is the maximum). The settings on record: HepG2 Attagene TRANS-FACTORIAL M19 internal marker reporter. In a few lines: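 After transfection of HepG2 with GAL4-UAS-driven reporter constructs, cells are dosed for 24 h. Total RNA is reverse-transcribed, reporter sequences PCR-amplified and labelled, then HpaI-digested and sized by capillary electrophoresis.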

The nature of assay [19]: ATG_GAL4_TRANS: Attagene TRANS-FACTORIAL HepG2 Assay for GAL4 (Internal Marker) (AID 2282976; active means hit-call score of the fitted dose curve at least 0.9, where 1 is the maximum). The settings on record: HepG2 Attagene TRANS GAL4 internal marker reporter. In a few lines:
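In transfected human HepG2 liver cells dosed 24 h, GAL4 reporter mRNA serves as a baseline marker. Detection by RT-PCR with fluorescent capillary electrophoresis, activity fitted upward relative to DMSO.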

The target of assay [20] is Estrogen-related receptor gamma (Homo sapiens) (UniProt P62508). As to the kind of experiment: ATG_ERRg_TRANS: Attagene TRANS-FACTORIAL HepG2 Assay for human Estrogen-Related Receptor gamma (ERRg) (AID 2282977; active means hit-call score of the fitted dose curve at least 0.9, where 1 is the maximum;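 further: hits increase reporter signal over DMSO so potencies reflect activators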). Conditions: HepG2 Attagene TRANS reporter, ERRg transactivation. In short, it runs like this:
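Transient HepG2 transfectants, 24 h compound exposure, GAL4-UAS reporter mRNA by RT-PCR/6-FAM labelling/capillary electrophoresis; positive direction vs DMSO.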

SMILES strings stand for the structures. Records with an inconclusive call do not appear. The source made the active and inactive calls. How the source made its calls, unless noted: active means hit-call score of the fitted dose curve at least 0.9, where 1 is the maximum; inactive means score below 0.9.

Sequence of X-box-binding protein 1 (Homo sapiens) (P17861 whole entry, looked up): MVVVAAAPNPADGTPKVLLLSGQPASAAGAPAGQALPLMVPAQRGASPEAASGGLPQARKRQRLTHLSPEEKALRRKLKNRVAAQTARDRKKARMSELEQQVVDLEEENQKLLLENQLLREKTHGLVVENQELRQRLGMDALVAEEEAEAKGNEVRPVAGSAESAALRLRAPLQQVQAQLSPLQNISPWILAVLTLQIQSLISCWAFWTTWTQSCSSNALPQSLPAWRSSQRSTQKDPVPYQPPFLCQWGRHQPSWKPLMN
Sequence of Estrogen receptor (Homo sapiens) (P03372 whole entry, looked up, the tested form may be a part): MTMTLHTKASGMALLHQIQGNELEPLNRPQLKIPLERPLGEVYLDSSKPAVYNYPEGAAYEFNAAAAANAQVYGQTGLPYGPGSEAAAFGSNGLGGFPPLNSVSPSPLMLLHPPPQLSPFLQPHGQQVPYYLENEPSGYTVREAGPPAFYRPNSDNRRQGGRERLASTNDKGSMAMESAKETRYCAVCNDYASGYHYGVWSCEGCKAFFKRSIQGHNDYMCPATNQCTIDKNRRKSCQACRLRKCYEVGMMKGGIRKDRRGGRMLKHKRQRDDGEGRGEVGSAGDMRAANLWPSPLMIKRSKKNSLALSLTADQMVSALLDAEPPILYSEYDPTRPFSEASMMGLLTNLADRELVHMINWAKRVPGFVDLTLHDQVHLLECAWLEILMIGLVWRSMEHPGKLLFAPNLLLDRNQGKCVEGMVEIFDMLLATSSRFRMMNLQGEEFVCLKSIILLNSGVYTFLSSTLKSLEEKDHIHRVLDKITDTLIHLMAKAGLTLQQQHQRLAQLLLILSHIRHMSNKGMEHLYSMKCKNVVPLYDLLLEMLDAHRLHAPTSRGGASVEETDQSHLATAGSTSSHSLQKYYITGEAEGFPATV
Sequence of Signal transducer and activator of transcription 3 (Homo sapiens) (P40763 whole entry, looked up): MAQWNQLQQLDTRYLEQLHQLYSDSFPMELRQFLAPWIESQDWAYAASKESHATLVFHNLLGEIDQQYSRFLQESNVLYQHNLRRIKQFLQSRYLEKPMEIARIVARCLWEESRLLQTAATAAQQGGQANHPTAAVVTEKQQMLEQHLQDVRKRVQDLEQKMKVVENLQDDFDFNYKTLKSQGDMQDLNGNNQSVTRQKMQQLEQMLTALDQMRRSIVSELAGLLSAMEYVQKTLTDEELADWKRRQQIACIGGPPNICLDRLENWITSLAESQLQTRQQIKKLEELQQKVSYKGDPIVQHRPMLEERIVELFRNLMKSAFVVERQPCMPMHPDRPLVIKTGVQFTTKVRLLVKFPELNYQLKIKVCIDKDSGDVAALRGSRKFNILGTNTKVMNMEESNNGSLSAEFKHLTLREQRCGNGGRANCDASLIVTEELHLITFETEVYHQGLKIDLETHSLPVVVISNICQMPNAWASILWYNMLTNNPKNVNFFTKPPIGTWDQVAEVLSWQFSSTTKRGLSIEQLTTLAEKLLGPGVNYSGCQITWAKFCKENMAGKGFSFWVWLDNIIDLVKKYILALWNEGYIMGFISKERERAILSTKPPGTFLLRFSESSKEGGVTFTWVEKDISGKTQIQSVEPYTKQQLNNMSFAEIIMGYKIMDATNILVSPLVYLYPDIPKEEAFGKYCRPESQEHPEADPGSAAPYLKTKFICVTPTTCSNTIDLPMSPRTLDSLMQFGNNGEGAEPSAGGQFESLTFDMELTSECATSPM
Sequence of Transcription factor Sp1 (Homo sapiens) (P08047 whole entry, looked up): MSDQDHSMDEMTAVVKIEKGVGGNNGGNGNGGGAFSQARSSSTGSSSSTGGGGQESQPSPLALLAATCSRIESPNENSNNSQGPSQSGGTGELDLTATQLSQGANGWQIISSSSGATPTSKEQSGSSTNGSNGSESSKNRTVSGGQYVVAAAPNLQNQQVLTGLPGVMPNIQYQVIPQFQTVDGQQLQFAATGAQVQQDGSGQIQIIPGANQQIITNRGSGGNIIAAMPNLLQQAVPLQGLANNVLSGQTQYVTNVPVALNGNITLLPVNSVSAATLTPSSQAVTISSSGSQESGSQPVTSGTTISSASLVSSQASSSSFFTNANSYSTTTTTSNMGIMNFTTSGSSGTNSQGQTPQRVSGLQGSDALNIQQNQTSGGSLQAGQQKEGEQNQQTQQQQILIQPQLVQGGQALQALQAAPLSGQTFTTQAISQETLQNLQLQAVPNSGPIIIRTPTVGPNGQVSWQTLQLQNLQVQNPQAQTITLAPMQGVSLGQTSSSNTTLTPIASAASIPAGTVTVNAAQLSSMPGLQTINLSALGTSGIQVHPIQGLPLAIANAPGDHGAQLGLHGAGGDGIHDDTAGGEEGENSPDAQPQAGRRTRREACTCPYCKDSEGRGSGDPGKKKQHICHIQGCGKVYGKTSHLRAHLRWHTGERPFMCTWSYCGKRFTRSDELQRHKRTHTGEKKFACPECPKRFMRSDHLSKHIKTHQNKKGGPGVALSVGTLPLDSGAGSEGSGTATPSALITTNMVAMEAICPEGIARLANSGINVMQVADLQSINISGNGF
Sequence of Paired box protein Pax-6 (Homo sapiens) (P26367 whole entry, looked up): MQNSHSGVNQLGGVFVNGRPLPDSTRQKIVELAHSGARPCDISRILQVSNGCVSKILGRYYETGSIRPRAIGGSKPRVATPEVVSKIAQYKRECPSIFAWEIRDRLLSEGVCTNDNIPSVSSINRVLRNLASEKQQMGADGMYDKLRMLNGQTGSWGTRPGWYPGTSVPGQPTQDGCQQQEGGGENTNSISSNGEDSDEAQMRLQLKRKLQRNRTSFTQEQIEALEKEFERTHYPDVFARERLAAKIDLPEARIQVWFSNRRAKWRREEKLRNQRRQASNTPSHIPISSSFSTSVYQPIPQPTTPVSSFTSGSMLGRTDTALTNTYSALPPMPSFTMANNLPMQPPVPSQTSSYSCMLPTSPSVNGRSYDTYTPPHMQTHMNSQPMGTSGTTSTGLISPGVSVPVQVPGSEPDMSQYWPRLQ
Sequence of Estrogen-related receptor gamma (Homo sapiens) (P62508 whole entry, looked up, the tested form may be a part): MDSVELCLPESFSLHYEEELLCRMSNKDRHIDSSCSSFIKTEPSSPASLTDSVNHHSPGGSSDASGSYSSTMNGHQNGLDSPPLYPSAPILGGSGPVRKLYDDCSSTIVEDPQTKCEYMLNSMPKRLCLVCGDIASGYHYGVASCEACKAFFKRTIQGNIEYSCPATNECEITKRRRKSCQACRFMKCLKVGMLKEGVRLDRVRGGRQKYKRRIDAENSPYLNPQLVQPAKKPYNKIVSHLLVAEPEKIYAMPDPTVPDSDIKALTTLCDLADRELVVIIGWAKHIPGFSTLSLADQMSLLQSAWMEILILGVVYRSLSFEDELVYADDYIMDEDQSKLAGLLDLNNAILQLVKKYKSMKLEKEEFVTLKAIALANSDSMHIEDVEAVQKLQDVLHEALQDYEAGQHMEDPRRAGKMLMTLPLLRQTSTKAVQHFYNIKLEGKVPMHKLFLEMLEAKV
Sequence of Steroid hormone receptor ERR1 (Homo sapiens) (P11474 whole entry, looked up, the tested form may be a part): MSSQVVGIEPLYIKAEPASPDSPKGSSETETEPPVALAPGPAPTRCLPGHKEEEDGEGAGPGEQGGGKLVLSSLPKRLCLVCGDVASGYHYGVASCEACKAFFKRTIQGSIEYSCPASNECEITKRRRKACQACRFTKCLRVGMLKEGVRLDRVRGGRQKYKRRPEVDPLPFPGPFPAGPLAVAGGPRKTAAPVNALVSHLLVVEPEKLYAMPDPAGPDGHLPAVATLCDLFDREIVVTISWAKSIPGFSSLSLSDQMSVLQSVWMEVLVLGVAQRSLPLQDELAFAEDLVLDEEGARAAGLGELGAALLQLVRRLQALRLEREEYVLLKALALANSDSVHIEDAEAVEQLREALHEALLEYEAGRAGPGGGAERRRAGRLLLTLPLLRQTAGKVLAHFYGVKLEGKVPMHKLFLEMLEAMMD
Sequence of Nuclear receptor subfamily 1 group I member 3 (Homo sapiens) (Q14994 whole entry, looked up, the tested form may be a part): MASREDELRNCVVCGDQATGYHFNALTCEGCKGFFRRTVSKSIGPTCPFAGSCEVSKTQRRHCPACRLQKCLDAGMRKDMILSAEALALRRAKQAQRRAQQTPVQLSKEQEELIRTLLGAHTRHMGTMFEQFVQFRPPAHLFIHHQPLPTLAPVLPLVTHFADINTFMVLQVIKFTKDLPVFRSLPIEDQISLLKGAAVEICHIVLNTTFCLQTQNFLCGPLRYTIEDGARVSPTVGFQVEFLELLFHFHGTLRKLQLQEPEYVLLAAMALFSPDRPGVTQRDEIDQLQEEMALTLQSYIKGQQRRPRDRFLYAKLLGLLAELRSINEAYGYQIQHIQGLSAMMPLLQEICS

In the case of `CC(=O)Nc1ccc2c(c1)Cc1cc(NC(C)=O)ccc1-2`, the molecule was classed as inactive in assay [1], in assay [2], in [3], in assay [4], in assay [5] and in [6]. Further, the outcome in assay [7], in [8], in [9], in [10], in [11] and in assay [12] was inactive. Moreover, the molecule was called inactive in assay [13], in [14] and in assay [15].
As to `CCOC(=O)c1ccccc1C(=C1C=C(Br)C(=O)C(Br)=C1)c1cc(Br)c(O)c(Br)c1`, the AC50 (usually the concentration at which the activity in the assay is half-maximal) in [1] is 39.3 µM (active); in [3], 19.8 µM (active); in assay [6] it was 20.7 µM (active); in assay [10] it was 24.8 µM (active); in [13], 25.9 µM (active); in [15], 34.4 µM (active). Also, the result in assay [2], in assay [4], in [5], in [7], in [8] and in assay [9] was inactive. In addition, the molecule was classed as inactive in [11], in assay [12] and in assay [16].
Take `CCCC(=O)OCc1ccccc1`: the molecule was called inactive in assay [1], in assay [2], in [3], in assay [4], in assay [5] and in assay [6]. Moreover, the result in assay [7], in [8], in [9], in [10], in assay [11] and in assay [12] was inactive. The molecule was classed as inactive in assay [13], in assay [17], in assay [15], in assay [18] and in assay [19].
On to `CN(C)CCCN(C)C`, for which the molecule was called inactive in [1], in assay [2], in [3], in [4], in [5] and in assay [6]. Besides, the result in [7], in assay [8], in assay [9], in assay [10], in [11] and in assay [12] was inactive. The molecule was classed as inactive in assay [13], in assay [16], in [15], in [18] and in assay [19].
`CC=CCO`: the result in [1], in [3], in assay [4], in assay [5], in assay [6] and in assay [7] was inactive. The result in assay [8], in assay [9], in [10], in assay [11], in assay [12] and in assay [13] was inactive. Further, in [15], the result was inactive. Also, the AC50 in assay [2] is 26.8 µM (active).
As for `C=C(C)CCO`, the molecule was called inactive in [1], in assay [3], in assay [4], in assay [5], in assay [6] and in assay [7]. The outcome in assay [8], in assay [9], in assay [10], in assay [11], in assay [13] and in assay [16] was inactive. The result in assay [15] and in assay [19] was inactive. Besides, the AC50 in assay [2] was 5.16 µM (active); in assay [12] it was 0.316 µM (active).
As for `CCCOCCOCCOCCO`, the result in [1], in [2], in assay [3], in assay [4], in assay [5] and in assay [6] was inactive. For the same molecule, the molecule was classed as inactive in assay [7], in assay [8], in [9], in assay [10], in [11] and in assay [12]. Further, the molecule was classed as inactive in [13], in assay [17], in assay [15], in assay [18] and in assay [20].
In the case of `O=S(=O)(Oc1ccc(Cl)cc1Cl)c1ccccc1`, the outcome in [1], in assay [3], in [4], in assay [5], in assay [6] and in [7] was inactive. Further, the outcome in assay [8], in assay [9], in [10], in [11], in [14] and in [15] was inactive. For the same molecule, the outcome in assay [20] was inactive. Besides, the AC50 was 2.2 µM (active) in assay [2], 63.4 µM (active) in assay [12], 6.51 µM (active) in [13] and 5.33 µM (active) in assay [16].

(Values after PubChem BioAssay (EPA / NIEHS).)
